From PubChem BioAssay
A number with no mark means an inactive call. Calls of active or inactive are those of the source.

Experiment: S. cerevisiae growth modulation with rapamycin, primary screen, strain BY4716, OD600, 96 h (AID 1091); also: test concentration not given here
Conditions: higher = more signal, called active from +8 up or from −8 down

Q: Which z-score does the source give for COC(=O)C(CC#Cc1ccc2c(c1)[C@]1(C(=O)N2)[C@H](C(=O)N2CCN(c3ncccn3)CC2)[C@H]2C(=O)O[C@H](c3ccccc3)[C@H](c3ccccc3)N2[C@@H]1c1ccc(OCCO)cc1)C(=O)OC here?
A: 5.67

Q: With COCCOC(=O)N1C(=O)[C@@]2(c3cc(C#CC4=CCCCC4)ccc31)[C@H](c1ccccc1OCCO)N1[C@H](c3ccccc3)[C@H](c3ccccc3)OC(=O)[C@H]1[C@@H]2C(=O)N1CCCCCCC1 as the compound, how does the z-score read?
A: 3.07

Q: With CCOC(=O)C[C@H]1[C@H](OC(=O)c2ccc(C(=O)c3ccccc3)cc2)[C@@H](NC(=O)Cc2ccc(OC)cc2)c2cc(OCCCO)ccc2N1C(=O)c1ccccc1 as the compound, how does the z-score read?
A: -0.378

Q: With C=CC[C@@]1(C(=O)N2CCOCC2)N=C(c2ccc(OCCCO)cc2)O[C@@H]1c1ccccc1CN=[N+]=[N-] as the compound, how does the z-score read?
A: -0.74

Q: Which z-score does the source give for NC(=O)NCC#Cc1ccc2c(c1)[C@]1(C(=O)N2)[C@H](C(=O)NC[C@H](O)c2ccccc2)[C@H]2C(=O)O[C@H](c3ccccc3)[C@H](c3ccccc3)N2[C@@H]1c1ccc(OCCO)cc1 here?
A: 3.73

Q: With C=C(COC)/C(=C/C[C@H](OC(=O)c1ccncc1)c1ccccc1OCCO)c1cnc2ccccc2c1 as the compound, how does the z-score read?
A: -0.252

Q: For [N-]=[N+]=Nc1ccccc1C[C@]1(C(N)=O)N=C(c2ccc(OCCCO)cc2)O[C@H]1c1ccccc1N=[N+]=[N-], which z-score is on record?
A: -0.686

Q: Which z-score does the source give for CN1C(=O)C2C=CC(C(O)c3ccccn3)N(N(c3ccccc3)c3ccccc3)C2C1=O (configuration not stated) here?
A: 0.491

Q: For NCCCCCCNC(=O)[C@@H]1C[C@@H]2C(=O)N[C@@H](CCCCN)C(=O)N2[C@@H]1c1cccc(OCCO)c1, which z-score is on record?
A: 0.487

Q: For O=C1N(Cc2ccccc2)c2ccccc2[C@@H]2OC(c3ccc(OCCCO)cc3)=N[C@]12Cc1ccccc1, which z-score is on record?
A: 4.88

Q: With CCCCCCCCCCC(O)C1C=CC2C(=O)N(C)C(=O)C2N1NC(=O)OC(C)(C)C (configuration not stated) as the compound, how does the z-score read?
A: -1.97

Q: With OCCCC1=CC(c2ccc(CN3CCCC3)cc2)N(Cc2sc3ccccc3c2Cl)CC1 (configuration not stated) as the compound, how does the z-score read?
A: -0.628

Q: For [N-]=[N+]=Nc1ccccc1[C@@H]1OC(c2ccc(OCCCO)cc2)=N[C@]1(Cc1ccccc1)C(=O)NCC(O)CO (some centres not stated), which z-score is on record?
A: 1.32

Q: Which z-score does the source give for C=CCC(OC(C)=O)[C@@H]1[C@@H](N(Cc2cc3ccccc3o2)C(=O)c2ccc(-c3ccccc3)cc2)c2cc(OCCCO)ccc2N1C(=O)c1ccc2ccccc2c1 (some centres not stated) here?
A: 1.03

Q: For Cc1cc(C)c(C(O)C2C=CC3C(=O)N(c4ccccc4)C(=O)C3N2Nc2ccc(C(C)C)cc2)c(C)c1 (configuration not stated), which z-score is on record?
A: 1.26

Q: Which z-score does the source give for COc1cc(OC)c(C(O)C2C=CC3C(=O)N(c4ccccc4)C(=O)C3N2Nc2ccccc2)cc1Br (configuration not stated) here?
A: 0.326

Q: With CO[C@H]1O[C@H](CO)[C@@H](OC(=O)Nc2ccccc2-c2ccccc2)[C@H](OC(=O)Nc2ccc3c(c2)OCO3)[C@H]1OC(=O)Nc1ccc2c(c1)OCO2 as the compound, how does the z-score read?
A: 7.32

Q: With CC1CC/C=C\[C@H]2OC34C=CCN(c5ccc(Cl)cc5)C(=O)[C@H]3N(CCCCCO)C(=O)[C@]4(C)C2C(=O)O1 (some centres not stated) as the compound, how does the z-score read?
A: -0.166

Q: With CC(C)N1C(=O)c2ccccc2[C@@H](C(=O)NC2CC2)[C@@H]1c1ccc(CO)cc1 as the compound, how does the z-score read?
A: -0.39

Q: For COCCCNC(=O)[C@@]1(Cc2ccccc2CN=[N+]=[N-])N=C(c2ccc(OCCCO)cc2)O[C@H]1c1ccccc1, which z-score is on record?
A: 11.6 (active)

Q: With COc1ccc([Si](C)(C)[C@@H]2[C@@H](CCO)O[C@]3(C(=O)N(Cc4ccc(N5CCCCC5=O)cc4)c4ccccc43)[C@H]2C)cc1 as the compound, how does the z-score read?
A: 3.05

Q: Which z-score does the source give for C=C(/C(=C/C[C@@H](OC(C)=O)c1cccc(OCCO)c1)c1cc(C(=O)OC)ccc1OC)C(C)C here?
A: -0.87

Q: With C=C(COC)C(=O)CC[C@@H](OC(=O)c1cccnc1)c1ccc(OCCO)cc1 as the compound, how does the z-score read?
A: -3.62

Q: With CN(C)c1ccc(C(O)C2C=CC3C(=O)N(c4ccccc4)C(=O)C3N2Nc2ccc([N+](=O)[O-])cc2)cc1 (configuration not stated) as the compound, how does the z-score read?
A: 2.39

Q: With C=C[C@@H](COC(C)=O)N(C(=O)OC(C)(C)C)S(=O)(=O)c1ccc(Br)cc1 as the compound, how does the z-score read?
A: -0.666

Q: Which z-score does the source give for CCCC[C@@H](O)C1=C(COc2ccccc2)C[C@H]2C(=O)N(C)C(=O)[C@H]2[C@H]1CO here?
A: -0.561

Q: For COC(=O)c1ccc([C@H](NC(=O)c2ccco2)[C@]2(C)C[C@H]2C2CCCCC2)cc1, which z-score is on record?
A: 0.605
